# PubChem BioAssay AID1209 (Sanford-Burnham Center for Chemical Genomics, 2008)
# The campaign covered roughly 190,000 compounds. About 810 (0.43%) were called active. No stated cut-off is given here; in the data, active means inhibition above about 50%; inactive means the rest. This excerpt belongs to a sample that is enriched for actives.
# Biological target: Mannose-6-phosphate isomerase (Homo sapiens) (UniProt P34949)
# Assay: MPI enzyme activity inhibition – biochemical, fluorescence intensity, coupled assay, primary screen (AID 1209);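 further: plate controls were DMSO vehicle for no effect and wells lacking substrate for full effect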
# Details: purified PMI enzyme, at 20 µM, active compounds read high
# Sequence of Mannose-6-phosphate isomerase (Homo sapiens) (P34949 whole entry, looked up): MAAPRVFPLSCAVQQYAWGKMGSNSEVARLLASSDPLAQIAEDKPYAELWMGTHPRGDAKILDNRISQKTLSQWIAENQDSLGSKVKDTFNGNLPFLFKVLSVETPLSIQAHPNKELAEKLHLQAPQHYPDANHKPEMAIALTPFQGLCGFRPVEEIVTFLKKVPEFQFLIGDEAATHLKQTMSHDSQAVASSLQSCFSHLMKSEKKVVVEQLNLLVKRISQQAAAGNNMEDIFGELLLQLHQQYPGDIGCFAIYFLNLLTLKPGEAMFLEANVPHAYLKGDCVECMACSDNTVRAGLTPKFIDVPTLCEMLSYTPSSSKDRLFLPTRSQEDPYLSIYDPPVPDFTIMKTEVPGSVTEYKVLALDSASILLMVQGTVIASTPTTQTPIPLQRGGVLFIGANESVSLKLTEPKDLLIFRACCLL
row,Compound,inhibition
1,CCCCNC(=O)CCC(=O)NNc1nc2ccccc2c2nc(C)nn12,6.3% (inactive)
2,CCc1c(C)sc(NC(=O)C2CC2c2ccccc2)c1C(N)=O (stereo not drawn),7.7% (inactive)
3,CC1=CC(=O)C=C(C)C1=NOC(=O)/C=C\c1ccccc1,17.8% (inactive)
4,Cc1c(Br)c(=O)oc2c(Br)c(O)c(O)cc12,12.8% (inactive)
5,Cc1ccccc1Cn1ccc(NC(=O)c2cnn3cccnc23)n1,10.4% (inactive)
6,Cc1cc(C(=O)N/N=C/c2ccc(O)c([N+](=O)[O-])c2)n[nH]1,-7.3% (inactive)
7,O=C(c1cc(-c2ccco2)on1)N1CCOCC1,20.8% (inactive)
8,CCOc1ccc(C(=S)N2CCOCC2)cc1OCC,-6.6% (inactive)
9,CCOc1ccc(NC(=O)NC(C)CC)cc1 (stereo not drawn),-3.9% (inactive)
10,COc1ccc(-c2ccc(C(=S)N3CCN(C(C)=O)CC3)o2)cc1,62% (active)
11,O=c1c(O[C@@H]2O[C@H](CO)[C@@H](O)[C@H](O)[C@H]2O)c(-c2ccc(O)c(O)c2)oc2cc(O)cc(O)c12,62.8% (active)
12,C=CCn1c(NC(=O)CC)c(C(=O)OCC)sc1=S,17.3% (inactive)
13,CCS(=O)(=O)Nc1ccc2[nH]c(=O)[nH]c2c1,52.1% (active)
14,Oc1ccccc1/C=N/N1CCCCC1,10.8% (inactive)
15,CCOC(=O)c1sc(NC(=O)CSc2nc(C)cc(-c3ccccc3)n2)c(C#N)c1C,61.2% (active)
16,O=c1c(C/C=C/c2ccccc2)c(O)ccn1Cc1ccc(Cl)cc1Cl,13.5% (inactive)
17,Cc1ccc(N2C(=O)[C@@H]3[C@H](C2=O)C2c4ccccc4C=CN2[C@@H]3C(=O)c2ccco2)c(C)c1 (stereo partly drawn),-31.4% (inactive)
18,CCOC(=O)CSc1nc(C(C)(C)C)cc(C(F)(F)F)c1C#N,5.9% (inactive)
19,C/C(=C\C(=O)c1ccccc1)NNc1nc2ccccc2s1,-3.4% (inactive)
20,CCC1(C)Cc2[nH]c(=O)c(C#N)cc2CO1 (stereo not drawn),2.9% (inactive)
21,COc1ccc(/C=N/NC(=O)c2nn(-c3ccccc3)c(=O)c3c(N)scc23)cc1,60.7% (active)
22,CCOC(=O)N1CCN(c2cc(N(C)CCO)c([N+](=O)[O-])c3nonc23)CC1,20.8% (inactive)
23,O=C(CSc1nc2[nH]ncc2c(=O)n1-c1ccccc1)NCc1cccs1,-10.6% (inactive)
24,Cc1conc1NC(c1cccs1)c1ccc2cccnc2c1O (stereo not drawn),13% (inactive)
25,COc1cc(/C=C(\NC(=O)c2ccccc2)C(=O)Nc2cccc(O)c2)c([N+](=O)[O-])cc1OC,9.6% (inactive)
26,Nc1c2c(nc3ccc(Br)cc13)N(c1ccccc1)CC2,17% (inactive)
27,COc1ccc(-c2nc(-c3ccccc3)c(-c3cc([N+](=O)[O-])ccc3C)[nH]2)cc1O,22.5% (inactive)
28,CC(=O)Nc1nonc1NC(C)=O,5.4% (inactive)
